According to the supplement of paper PMC7156485:
± gives the standard deviation of the averaged measurements.

Experiments:
Conditions in all cases: concentration: 10 µM; 24 h
HCC1569 [1] = test: cell number relative to DMSO (% of DMSO); higher = more cells (less growth inhibition / toxicity)
Summary of the method: (§1)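 In 384-well plates holding 800 HCC1569 or TDF cells per well in RPMI with 10% FBS, compounds were tested at 10 µM for 24 h at 37 °C in triplicate. Fixation used 3.7% formaldehyde. Staining used a rabbit anti-H1.0 antibody with an AlexaFluor 647 secondary, plus DAPI. Each value, H1.0 nuclear intensity or cell number, is a median of replicates shown as percent of the plate control, and HCC1569 values were smoothed for positional effects.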

TDF [2] = test: as above
Summary of the method: as §1

TDF [3] = test: H1.0 immunofluorescence intensity relative to DMSO (% of DMSO); higher = stronger H1.0 induction, active = 120 or more
Summary of the method: as §1

HCC1569 [4] = test: H1.0 immunofluorescence intensity relative to DMSO (% of DMSO); higher = stronger H1.0 induction, active = 140 or more
Summary of the method: as §1
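For H1.0 immunofluorescence intensity relative to DMSO in this document: TDF is a line of transformed human dermal fibroblasts of mesenchymal origin.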
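For cell number relative to DMSO in this document: TDF denotes transformed human dermal fibroblasts of mesenchymal origin.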

SMILES	cell number (HCC1569 [1])	cell number (TDF [2])	H1.0 immunofluorescence intensity (TDF [3])	H1.0 immunofluorescence intensity (HCC1569 [4])
COc1cc2c(c(OC)c1OC)-c1c(cc3c(c1OC)OCO3)CC(C)C(C)(O)C2OC(=O)c1ccccc1 (stereo not drawn) [Schisantherin A]	106	95	98.5 (inactive)	97.7 (inactive)
Cc1cc2c(s1)=Nc1ccccc1NC=2N1CCN(C)CC1 [Olanzapine]	106	99.4	92.2 (inactive)	95.6 (inactive)
O=C(Nc1ccc([N+](=O)[O-])cc1Cl)c1cc(Cl)ccc1O [Niclosamide]	70	78.1	104 (inactive)	120 (inactive)
CCCCC#Cc1nc(N)c2ncn(C3OC(C(=O)NCC)C(O)C3O)c2n1 (stereo not drawn)	93.3	99.3	95.2 (inactive)	110 (inactive)
NC(=S)NCCCC(N)C(=O)O (stereo not drawn) [Thiocitrulline]	104	112	91.5 (inactive)	95.7 (inactive)
CCCCOC(=O)NC(=O)C1c2ccccc2Oc2ccccc21 [butyl 9H-xanthen-9-ylcarbonylcarbamate]	102	106	90.1 (inactive)	107 (inactive)
CCC1(c2ccccc2)NC(=O)N(C)C1=O (stereo not drawn) [Mephenytoin]	100	109	98.5 (inactive)	104 (inactive)
O=P(O)(O)C(O)(Cc1cccnc1)P(=O)(O)O [Risedronic acid]	110	103	100 (inactive)	99.9 (inactive)
CSc1nc(N)c2ncn(C3OC(COP(=O)([O-])OP(=O)([O-])[O-])C(O)C3O)c2n1.[Na+].[Na+].[Na+] (stereo not drawn) [2-Methylthioadenosine diphosphate trisodium]	99.9	92.9	99.2 (inactive)	89.7 (inactive)
CC[N+](C)(C)Cc1ccccc1Br.Cc1ccc(S(=O)(=O)[O-])cc1 [Bretylium tosylate]	83.4	80.2	105 (inactive)	103 (inactive)
O=C(O)Cc1nn(Cc2nc3cc(C(F)(F)F)ccc3s2)c(=O)c2ccccc12	98.1	90.1	93.4 (inactive)	97.7 (inactive)
Cl.Clc1ccc2nsnc2c1NC1=NCCN1 [Tizanidine.HCl]	118	116	104 (inactive)	83.4 (inactive)
O=C(O)c1ccc2ccccc2c1O.OCc1cc(C(O)CNCCCCCCOCCCCc2ccccc2)ccc1O (stereo not drawn) [Salmeterol xinafoate]	100	100	97.5 (inactive)	121 (inactive)
Cl.NC(N)=NC(N)=Nc1cccc(Cl)c1 [1-(m-Chlorophenyl)-biguanide hydrochloride]	102	97.2	93.4 (inactive)	97.1 (inactive)
COc1ccc2cc1Oc1ccc(cc1)CC1c3c(cc4c(c3Oc3cc5c(cc3OC)CCN(C)C5C2)OCO4)CCN1C (stereo not drawn) [Cepharanthine]	95.3	83	108 (inactive)	129 (inactive)
Cl.NC(=NCc1ccccc1)NC(=O)c1nc(Cl)c(N)nc1N [Benzamil hydrochloride]	94.7	105	92.3 (inactive)	105 (inactive)
CCCc1nc(C)c2c(=O)nc(-c3cc(S(=O)(=O)N4CCN(CC)CC4)ccc3OCC)[nH]n12 [Vardenafil]	105	108	91 (inactive)	100 (inactive)
Cl.NC(N)=NCCNS(=O)(=O)c1cccc2cnccc12 [HA-1004 hydrochloride]	103	116	87.2 (inactive)	88.4 (inactive)
O=C1Nc2ccc(Cl)cc2C(C#CC2CC2)(C(F)(F)F)O1 (stereo not drawn) [Efavirenz]	101	98.5	97.6 (inactive)	111 (inactive)
O=C(O)c1cccnc1Nc1cccc(C(F)(F)F)c1 [Niflumic acid]	98.8 ± 5.9	95.2 ± 23	97.7 (inactive)	101 (inactive)
C[N+](C)(C)CCOC(=O)CCC(=O)OCC[N+](C)(C)C [Succinylcholine]	100	101	99.9 (inactive)	101 (inactive)
CCCCCC=CCC1OC1C=CC(O)CC=CCCCC(=O)O (stereo not drawn) [Hepoxilin A3]	107	102	93.8 (inactive)	100 (inactive)
